Experimental data: article PMC5540273 (PLoS ONE, 2017)

Key:
Settings in all cases: concentration: 1 μM, replicates: in singlicate; n = 1
CAMK1 = tested on: CAMK1
CAMK2A = tested on: CAMK2A
CAMK2B = tested on: CAMK2B
CAMK2D = tested on: CAMK2D
CAMK2G = tested on: CAMK2G
CAMK4 = tested on: CAMK4
CAMKK1 = tested on: CAMKK1
CAMKK2 = tested on: CAMKK2
CASK = tested on: CASK
CDC2L1 = tested on: T1, CDC2L1
T1 construct: gene CDK11B

CDC2L2 = tested on: CDC2L2
CDC2L5 = tested on: T2, CDC2L5
T2 construct: gene CDK13

CDK11 = tested on: T3, CDK11
T3 construct: gene CDK19

CDK2 = tested on: CDK2
CDK3 = tested on: CDK3
CDK4-cyclinD1 = tested on: CDK4-cyclinD1
CDK4-cyclinD3 = tested on: CDK4-cyclinD3
CDK4 = tested on: CDK4
CDK5 = tested on: CDK5
CDK7 = tested on: CDK7
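Further: KINOMEscan kinase panel screen.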

| SMILES | %Inh (CAMK1) | %Inh (CAMK2A) | %Inh (CAMK2B) | %Inh (CAMK2D) | %Inh (CAMK2G) | %Inh (CAMK4) | %Inh (CAMKK1) | %Inh (CAMKK2) | %Inh (CASK) | %Inh (CDC2L1) | %Inh (CDC2L2) | %Inh (CDC2L5) | %Inh (CDK11) | %Inh (CDK2) | %Inh (CDK3) | %Inh (CDK4-cyclinD1) | %Inh (CDK4-cyclinD3) | %Inh (CDK4) | %Inh (CDK5) | %Inh (CDK7) |
| --- | --- | --- | --- | --- | --- | --- | --- | --- | --- | --- | --- | --- | --- | --- | --- | --- | --- | --- | --- | --- |
| Cn1cc(-c2ccc3c(c2)CCN3C(=O)Cc2cccc(Cl)c2)c2c(N)ncnc21 [GSK2606590] | 26% | 0% | 0% | 18% | 25% | 0% | 19% | 12% | 7% | 0% | 18% | 0% | 99.5% | 0% | 7% | 0% | 0% | 34% | 0% | 0% |
| Cc1ccc(C)c(NC(=O)NC2CCN(c3ccnc(Nc4ccc(F)cc4)n3)C2)c1 (stereo not shown) [GSK1379720] | 2% | 0% | 0% | 19% | 4% | 0% | 0% | 0% | 9% | 0% | 0% | 0% | 57% | 0% | 10% | 37% | 0% | 35% | 0% | 0% |
| Nc1ncc(-c2cccnc2)c2scc(-c3ccc4c(c3)CCN4C(=O)Cc3ccccc3)c12 [GSK683281] | 22% | 0% | 0% | 19% | 37% | 1% | 34% | 26% | 26% | 0% | 8% | 0% | 45% | 0% | 21% | 0% | 0% | 14% | 9% | 0% |
| CCc1ccc(-c2ccc3c(c2)-c2c(cnn2C)S(=O)(=O)N3C)cc1 | 2% | 0% | 4% | 0% | 13% | 0% | 13% | 12% | 3% | 0% | 0% | 20% | 7% | 0% | 0% | 3% | 3% | 0% | 0% | 6% |
| COc1cccc(NC(=O)NC2CCN(c3ccnc(Nc4cc(OC)c(OC)c(OC)c4)n3)C2)c1 (stereo not shown) [GSK1379763] | 26% | 0% | 0% | 13% | 38% | 0% | 40% | 36% | 15% | 1% | 10% | 0% | 5% | 0% | 21% | 0% | 0% | 0% | 0% | 0% |
| c1ccc(-c2cnc3nccnn23)cc1 [AH20685] | 0% | 0% | 0% | 0% | 0% | 0% | 1% | 0% | 4% | 0% | 18% | 0% | 0% | 0% | 2% | 0% | 0% | 0% | 0% | 0% |
| FC(F)(F)c1ccc(/C=C/c2cncnc2Nc2ccc3[nH]c(Cc4ccccc4)nc3c2)cc1 [GW709199] | 0% | 34% | 36% | 3% | 8% | 0% | 19% | 0% | 10% | 0% | 0% | 6% | 10% | 0% | 50% | 23% | 0% | 6% | 0% | 0% |
| COc1ccc(Nc2nccc(NCCNC(=O)c3cc4ccccc4s3)n2)cc1 [GSK1379896] | 4% | 0% | 0% | 0% | 16% | 0% | 0% | 0% | 5% | 0% | 1% | 0% | 10% | 0% | 5% | 0% | 0% | 13% | 0% | 0% |
